Values joined by “and” are separate entries in the source; they are usually repeats but may differ in a detail not shown here. Equal entries are not always repeated. Results filed as inconclusive are left out. Entries that show only a call come without a potency. A number with no mark means an inactive call. Active and inactive are the calls of the source. Calls come from the whole dose curve; as a rule, active = well fitted inhibition curve with a large enough effect; inconclusive = small, poorly fitted or top-dose-only effect; inactive = flat fitted curve, though single readings scatter. Peptide text beside a SMILES is read from it.
Potency is the fitted concentration of half-maximal effect.

This assay deals with HaCat. Briefly: Cytotoxic Profiling of Annotated Libraries Using Quantitative High-Throughput Screening (AID 1296008). Note: nearly all actives have a fitted effect of over 60% in size. The conditions noted are these: Five cell lines viability, CellTiter-Glo ATP luminescence, 48-72 h; max response: stronger effect = lower value. An outline of the steps: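 Cytotoxicity was measured as CellTiter-Glo ATP luminescence, read after 10 min at room temperature. Compound treatment of the cells lasted 48 or 72 hr at 37 degrees Celsius in a qHTS format.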
For orientation: In ATP-based viability assays light output follows the ATP content of the culture.
In the case of `CCN(CCO)CCCC(C)Nc1ccnc2cc(Cl)ccc12` (configuration not stated), the max response was -3.55% and -14.9%; the outcome was inactive.
For the compound `CC1=C(C)C(=O)C(C(CCCCCC(=O)O)c2ccccc2)=C(C)C1=O` (configuration not stated), the max response is -5.06% and the compound was called inactive.
The matching figures for `CC(=O)Nc1ccc(O)cc1`: -8.57% and “inactive”.
The matching figures for `Cc1cc2c(s1)Nc1ccccc1N=C2N1CCN(C)CC1`: -13.9% and “inactive”.
Take `CC1=C(C(=O)O)N2C(=O)[C@@H](NC(=O)[C@H](N)C3=CCC=CC3)[C@H]2SC1`: the call was inactive.
The same measure, in the same setting: the entry for `Cc1cccc(CN2CCN(C(c3ccccc3)c3ccc(Cl)cc3)CC2)c1` (configuration not stated) is “inactive”.
On to `CN(C)[C@@H](CCOc1cccc2ccccc12)c1ccccc1`, for which the max response was 4.48% and the call was inactive.
`COC(=O)N[C@H](C(=O)N[C@@H](Cc1ccccc1)[C@@H](O)CN(Cc1ccc(-c2ccccn2)cc1)NC(=O)[C@@H](NC(=O)OC)C(C)(C)C)C(C)(C)C`: the max response was -5.76% and the compound was called inactive.
Take `CCN(CC)C(=S)SSC(=S)N(CC)CC`: the Potency is 11.1 µM (active).
As to `CCC1=C(C)CN(C(=O)NCCc2ccc(S(=O)(=O)NC(=O)NC3CCC(C)CC3)cc2)C1=O` (configuration not stated), the result was inactive.
For the compound `CN(C)c1ccc(O)c2c1C[C@H]1C[C@H]3[C@H](N(C)C)C(=O)C(C(N)=O)=C(O)[C@@]3(O)C(=O)C1=C2O`, the outcome was inactive.
For the compound `O=C(NC(Cc1cc(=O)[nH]c2ccccc12)C(=O)O)c1ccc(Cl)cc1` (configuration not stated), the max response was -8.32% and the compound was classed as inactive.
Consider `O=C(NCC1CCCCN1)c1cc(OCC(F)(F)F)ccc1OCC(F)(F)F` (configuration not stated), for which the max response is -9.94% and -10.2%.
Regarding `CC(=O)NC[C@H]1CN(c2ccc(N3CCOCC3)c(F)c2)C(=O)O1`, the max response is -2.3% and the call was inactive.
With `Clc1ccc(C(Cn2ccnc2)OCc2ccsc2Cl)c(Cl)c1` (configuration not stated), the max response was -18.6% and -23.1%.
For the compound `CN(C)C(=O)COC(=O)Cc1ccc(OC(=O)c2ccc(N=C(N)N)cc2)cc1`, the max response is 3.28% and the outcome was inactive.
As to `COc1cc(C(C)=O)ccc1OCCCN1CCC(c2noc3cc(F)ccc23)CC1`, the compound was classed as inactive.
Regarding `O=C(O)CCNC(=O)c1ccc(N=Nc2ccc(O)c(C(=O)O)c2)cc1`, the max response was -13.4% and the call was inactive.
As for `CCC[C@@H]1C[C@@H](C(=O)N[C@@H]([C@H]2O[C@H](SC)[C@H](O)[C@@H](O)[C@H]2O)[C@@H](C)O)N(C)C1`, the max response is -11.9% and -14%.
Turning to `Cc1nc(-c2ccc(OCC(C)C)c(C#N)c2)sc1C(=O)O`, the max response was 0.712% and the outcome was inactive.
Regarding `CC1(C)CCC(C)(C)c2cc(NC(=O)c3ccc(C(=O)O)cc3)ccc21`, the max response was -6.69% and the outcome was inactive.
The matching figures for `Cc1cc2cc3c(C)cc(=O)oc3c(C)c2o1`: -8.67% and “inactive”.
The matching figures for `CN(c1nccc(=O)[nH]1)C1CCN(c2nc3ccccc3n2Cc2ccc(F)cc2)CC1`: 0.328% and “inactive”.
With `Clc1ccc(C(Cn2ccnc2)OCc2c(Cl)cccc2Cl)c(Cl)c1` (configuration not stated), the max response was 1.49% and the compound was classed as inactive.
The matching figures for `Cc1ccc(C)c(OCCCC(C)(C)C(=O)O)c1`: 3.97% and “inactive”.
Take `CC(C)[C@H](N)C(=O)OCCOCn1cnc2c(=O)[nH]c(N)nc21`: the result was inactive.
Still for that read-out and setting: the result for `Clc1ccc(C(Cn2ccnc2)OCc2ccc(Sc3ccccc3)cc2)c(Cl)c1` (configuration not stated) reads “inactive”.
Regarding `Cc1ncc([N+](=O)[O-])n1CC(C)O` (configuration not stated), the max response was -8.77% and the compound was classed as inactive.
On to `Cc1c(C(=O)NN2CCCCC2)nn(-c2ccc(Cl)cc2Cl)c1-c1ccc(Cl)cc1`, for which the compound was classed as inactive.
`Cn1c(NCCN(CCO)CCCc2ccc([N+](=O)[O-])cc2)cc(=O)n(C)c1=O`: the max response is 0.714% and the call was inactive.
Consider `COc1ccc2cc([C@H](C)C(=O)O)ccc2c1`, for which the max response was -13.6% and the compound was classed as inactive.
The matching figures for `CS(=O)(=O)OCCCCOS(C)(=O)=O`: -18.7% and “inactive”.
In the case of `COc1cc2nc(N3CCN(C(=O)C4CCCO4)CC3)nc(N)c2cc1OC` (configuration not stated), the max response is 3.43% and -0.464%.
For the compound `COC1=C(OC)C(=O)C(CCCCCCCCCCO)=C(C)C1=O`, the max response is -8.33% and the compound was called inactive.
Consider `COc1ccc(C2(C#N)CCC(C(=O)O)CC2)cc1OC1CCCC1` (configuration not stated), for which the outcome was inactive.
`COC(=O)[C@H](Cc1ccccc1)NC(=O)[C@@H](N)CC(=O)O` (H-Asp-Phe-OMe): the max response is 0.0507% and -16.9%.

The values above are taken from PubChem BioAssay (NCATS).
